PubChem BioAssay (EPA / NIEHS)
Several values for one entry are separate records, joined by “and”; a condition that tells them apart may be missing. Identical values can stand only once. Records with an inconclusive call do not appear. Activity calls are given as the source filed them. How the source made its calls: active means hit-call score of the fitted dose curve at least 0.9, where 1 is the maximum; inconclusive means response in the unintended direction; inactive means score below 0.9.

Assay: TOX21_p53_BLA_p4_viability: Viability Assessment in the Tox21 HCT-116 p53 Agonism Beta-lactamase Assay, Phase 4 (AID 2283597);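 further: hits lower the luminescence signal meaning cytotoxicity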
From the text: TOX21_p53_BLA_p4 is a cell-based, single-readout assay that uses HCT116, a human intestinal cell line, […] in a 1536-well plate.TOX21_p53_BLA_p4_viability is an assay readout measuring cellular ATP content and detected with CellTiter-Glo Luciferase-coupled ATP quantitation.TOX21_p53_BLA_p4_viability used a type of viability reporter where loss-of-signal activity can be used to understand changes in the cell viability. Furthermore, this assay endpoint can be referred to as a secondary readout, because this assay has produced multiple assay endpoints where this one serves a viability function. To generalize the intended target to other relatable targets, this assay endpoint is annotated to the cell cycle intended target family, where the subfamily is cytotoxicity.
Thawing Method: Place 14 mL of pre-warmed thaw medium into a 15 mL of conical tub. Remove the vial of cells to be thawed from liquid nitrogen and thaw rapidly by placing at 37C in a water bath with gentle agitation for 1-2 minutes. Decontaminate the vial by wiping with 70% ethanol before opening in a biological safety cabinet. Transfer the vial contents drop-wise into 14 mL of thaw medium in a sterile 15-mL conical tub. Centrifuge cells at 900 rpm for 4 minutes and resuspend in thaw medium. Transfer contents to the T75 tissue culture flask containing Thaw Medium and place flask in a humidified 37C/5% CO2 incubator. Switch to growth medium at first passage.Propagation Method: Aspirate medium, rinse once in DPBS, add 0.25% Trypsin/EDTA and swirl to coat the cell evenly. Add an equal volume of Growth Medium to inactivate Trypsin after 2-3 minutes incubation at 37C. Centrifuge cells at 900 rpm for 4 minutes and resuspend in growth medium. Cell should be passage or fed at least twice a week.Assay Protocol: Harvest cells from culture in growth medium and resuspend in assay medium. 2.2 Dispense 4000 cells/5 uL/well into 1536-well black/clear bottom plates using a Multidrop dispenser. After the cells were incubated at 37C for 5 hours, 23 nL of compounds dissolved in DMSO were transferred to the assay plate by a PinTool resulting in a 217-fold dilution. Incubate the plates for 16 hours at 37C, 5% CO2. Add 1 uL of 6X LiveBLAzer FRET B/G (CCF4-AM) Substrate Mixture to each well using a BioRAPTR dispenser and incubate the plates at room temperature for 2 hours. Measure fluorescence intensity at 460 and 530 nm emission and 405 nm excitation by an Envision detector. Data is expressed as the ratio of 460nm/530nm emissions. Add 4 uL of Cell-titer Glo to each well using BioRAPTR and incubate the plates at room temperature for […]. For cell viability readout that measures cytotoxicity, 4 ul/well of CellTiter-Glo reagent was added into the assay plates using a Flying Reagent Dispenser. After 30 min incubation at room temperature, the luminescence intensity in the plates was measured using a ViewLux plate reader.

| Structure (SMILES) | outcome | AC50 |
| --- | --- | --- |
| CC1(C)[C@H](C=C(Cl)Cl)[C@@H]1C(=O)O[C@@H](C#N)c1cccc(Oc2ccccc2)c1 | inactive |  |
| Nc1c(Br)cc([N+](=O)[O-])cc1[N+](=O)[O-] | inactive |  |
| Cc1nc2ccccc2c(=O)n1-c1ccccc1Cl | inactive |  |
| N[C@@H](Cc1ccc(Oc2cc(I)c(O)c(I)c2)c(I)c1)C(=O)O | inactive |  |
| CN(C)C(=O)C(c1ccccc1)c1ccccc1 | inactive |  |
| C[C@]12C/C(=C/O)C(=O)C[C@@H]1CC[C@@H]1[C@@H]2CC[C@@]2(C)[C@H]1CC[C@]2(C)O |  | 52.8 µM (active) and 34.6 µM (active) |
| C[N+](=O)[O-] | inactive |  |
| CC(Oc1ccc(Oc2ncc(C(F)(F)F)cc2Cl)cc1)C(=O)O (stereo not given) | inactive |  |
| CCC[CH2][Sn]([CH2]CCC)([O]C(C)=O)[O]C(C)=O | inactive |  |
| CCC(C)Br (stereo not given) | inactive |  |
| COc1ccc2c3c1O[C@H]1[C@@H](O)C=C[C@H]4[C@@H](C2)NCC[C@@]341 | inactive |  |
| CCCOC(=O)Cc1ccc(OCC(=O)N(CC)CC)c(OC)c1 | inactive |  |
| CN1C(=O)CC(=O)N(c2ccccc2)c2cc(Cl)ccc21 | inactive |  |
| CC(=O)O[C@H]1C[C@H](O[C@H]2[C@@H](O)C[C@H](O[C@H]3[C@@H](O)C[C@H](O[C@H]4CC[C@@]5(C)[C@H](CC[C@@H]6[C@@H]5C[C@@H](O)[C@]5(C)[C@@H](C7=CC(=O)OC7)CC[C@]65O)C4)O[C@@H]3C)O[C@@H]2C)O[C@H](C)[C@H]1O[C@@H]1O[C@H](CO)[C@@H](O)[C@H](O)[C@H]1O |  | 0.121 µM (active) |
| C=CCSSCC=C | inactive |  |
| C[N+](C)(C)C | inactive |  |
| CCCC(Cn1cncn1)c1ccc(Cl)cc1Cl (stereo not given) | inactive |  |
| O=Cc1ccccc1 | inactive |  |
| O=[N+]([O-])c1cc([N+](=O)[O-])c2ccccc2c1 | inactive |  |
| CC1(C)C(=O)NC(=O)NC1=O | inactive |  |

| Structure (SMILES) | outcome | AC50 |
| --- | --- | --- |
| O=[Se]=O |  | 21 µM (active) |
| CCN(CC)c1c([N+](=O)[O-])cc(C(F)(F)F)c(N)c1[N+](=O)[O-] | inactive |  |
| CNC(=O)Oc1ccccc1C(=O)Nc1ccccc1 | inactive |  |
| IC(I)=C(I)I |  | 12.8 µM (active) |
| CN[C@@]1(c2ccccc2Cl)CCCCC1=O | inactive |  |
| O=C(Cl)CCl | inactive |  |
| CCN[C@@H](C)Cc1ccccc1 | inactive |  |
| CC[C@@H](CO)NC(=O)[C@@H]1C=C2c3cccc4[nH]cc(c34)C[C@H]2N(C)C1 | inactive |  |
| Cc1cc(C(C)(C)c2cc(C)c(O)c(C)c2)cc(C)c1O |  | 57.2 µM (active) |
| CCCCCCCCCCCCCCCl | inactive |  |
| CN1CCc2cc(Cl)c(O)cc2[C@H]2c3ccccc3CC[C@@H]21 | inactive |  |
| COC(=O)c1ccc(CBr)cc1 | inactive |  |
| CCCC=NO | inactive |  |
| OC(c1ccc(F)cc1)(c1cncnc1)c1ccccc1Cl (stereo not given) | inactive |  |
| S=C=S | inactive |  |
| CNC(=O)NC(O)C(Cl)(Cl)Cl (stereo not given) | inactive |  |
| CCCCCCCCCCCCCCCCCCn1cc[n+](C)c1 | inactive |  |
| C#CCN1CC(=O)N(COC(=O)C2C(C=C(C)C)C2(C)C)C1=O (stereo not given) | inactive |  |
| COP(N)(=S)Oc1ccccc1C(=O)OC(C)C (stereo not given) | inactive |  |
| CCCCc1c(C)nc(NCC)[nH]c1=O | inactive |  |
